This passage reports Potency results from PubChem BioAssay (NCATS).

The target in experiment [1] is Retinal dehydrogenase 2 (Homo sapiens) (UniProt O94788). Description: qHTS for Inhibitors of the Aldehyde Dehydrogenase Family (ALDH1A2) Confirmation screens (AID 2061314). Further: nearly all actives have a fitted effect of over 65% in size. Further: potency means the concentration at half of the fitted maximal effect.
Experiment [2] deals with Retinaldehyde dehydrogenase 3 (Homo sapiens) (UniProt P47895). The experiment is described as follows: qHTS for Inhibitors of the Aldehyde Dehydrogenase Family (ALDH1A3) Primary screen (AID 2061315). (In general: qHTS replaces the single test concentration by a dilution series.)
Experiment [3] deals with Aldehyde dehydrogenase 1A1 (Homo sapiens) (UniProt P00352). The experiment is described as follows: qHTS for Inhibitors of the Aldehyde Dehydrogenase Family (ALDH1A1) Confirmatory screens (AID 2061316). Further: potency means the concentration at half of the fitted maximal effect; nearly all actives have a fitted effect of over 65% in size.

Results filed as inconclusive are left out. A call without a number means that no potency is given here. Active and inactive are the calls of the source. The call rests on the fitted dose curve; in most records, active means well fitted inhibition curve with a large enough effect; inconclusive means small, poorly fitted or top-dose-only effect; inactive means no such curve, though single readings can be large or run the other way.

Regarding `CCOc1ccc(N(C)S(=O)(=O)c2cc(-c3cc(C)no3)ccc2OC)cc1`, the Potency result in experiment [1] was “inactive”.

For `N#Cc1cc2c(=O)n3ccccc3nc2n(-c2nnc(SCc3ccc(F)cc3)s2)c1=O`, in experiment [1], the Potency result is “inactive”.

As for `CCCc1cnc2c(c1SCC(=O)N(C)c1ccccc1)c(=O)n(C)c(=O)n2C`, the Potency entry in experiment [1] was “inactive”.

In the case of `COC(=O)c1cc(C)nc2c1c(=O)nc(SCc1ccccc1Cl)n2C1CC1`, the Potency result in experiment [1] was “inactive”.

On to `Cc1ccc(CNc2ncnc3cc(-c4ccc5c(c4)OCO5)ccc23)o1`, for which the Potency entry in experiment [2] is “inactive”.

As for `Cc1ccc(-c2nc3ccccc3s2)cc1NC(=O)c1ccc(-c2cccc(Cl)c2)o1`, the Potency was 22.5 µM (active) in experiment [1] and 8.96 µM (active) in experiment [3]. The Potency entry in experiment [2] was “inactive”.

Turning to `COc1ccccc1NS(=O)(=O)c1cc(NC(=O)c2ccccc2)ccc1N1CCCC1`, the Potency result in experiment [2] was “inactive”.

As for `CC(=O)Nc1sc2c(c1-c1nc3ccccc3s1)CCN(C1COC1)C2`, the Potency was 14.2 µM (active) in experiment [1] and 4 µM (active) in experiment [3]. Further, in experiment [2], the Potency entry was “inactive”.

For `Cc1ccc(-c2ccc(=O)n(CC(=O)NCCCc3ccccc3)n2)cc1`, the Potency result in experiment [2] was “inactive”.

On to `c1csc(CNc2ncnc3cc(-c4ccc5c(c4)OCO5)ccc23)c1`, for which the Potency entry in experiment [2] was “inactive”.

For `Cc1ccc(N2CCN(S(=O)(=O)c3ccc4c(c3)CC(=O)N4)CC2)cc1`, the Potency entry in experiment [2] was “inactive”.

On to `Cn1nnnc1Sc1ncnc2scc(I)c12`, for which the Potency result in experiment [1] and in experiment [2] was “inactive” throughout. Also, the Potency in experiment [3] was 25.2 µM (active).

`OCc1ccc(-c2ccc3ncnc(NCc4nccs4)c3c2)o1`: the Potency in experiment [1] is 14.2 µM (active); in experiment [3], 4 µM (active). Besides, in experiment [2], the Potency result is “inactive”.

In the case of `Oc1ccc(CNc2ccccn2)c2cccnc12`, in experiment [2], the Potency result is “inactive”.

Turning to `O=C(NCc1ccc(Oc2ccccc2)cc1)c1nc(-c2cc(Br)c(O)c(Br)c2)no1`, in experiment [2], the Potency result is “inactive”.

As for `COc1ccc(-c2cnc(N3CCC(C(N)=O)CC3)s2)cc1OC`, the Potency entry in experiment [2] is “inactive”.

Regarding `Cc1csc(CNc2ncnc3ccc(-c4ccc(C(C)O)o4)cc23)n1` (centres undefined), the values for the Potency in experiment [1] and in experiment [3] were 5.65 µM (active) and 11.3 µM (active), respectively. Also, the Potency result in experiment [2] was “inactive”.

With `O=C(O)c1ccc(-c2ccc(NC(=O)c3cccs3)cn2)cc1`, the Potency result in experiment [2] was “inactive”.

With `O=C1CCCC2=C1C(c1ccccc1I)N=C(Nc1nc3ccccc3o1)N2` (centres undefined), in experiment [2], the Potency entry was “inactive”.

As for `CC(O)c1ccc(-c2ccc3ncnc(NCC4CCCO4)c3c2)o1` (centres undefined), the Potency entry in experiment [2] was “inactive”.

For the compound `Cc1ccc(OCCn2c(CCNC(=O)c3ccc(C(C)(C)C)cc3)nc3ccccc32)cc1`, the Potency entry in experiment [2] was “inactive”.

Take `O=C(c1ccccc1O)N(Cc1ccco1)Cc1cccs1`: the Potency in experiment [1] was 22.5 µM (active); in experiment [3], 11.3 µM (active). Also, in experiment [2], the Potency entry is “inactive”.

As for `Nc1c(-c2ccncc2)cc[nH]c1=O`, the Potency in experiment [1] is 0.634 µM (active). In addition, the Potency result in experiment [2] was “inactive”.

As to `Cc1ccnc(NC(=S)N2CCN(c3ccccc3C(F)(F)F)CC2)c1`, the Potency result in experiment [2] is “inactive”.

With `O=C(O)C1NCc2[nH]cnc2C1c1ccccc1` (centres undefined), the Potency is 4 µM (active) in experiment [1] and 11.3 µM (active) in experiment [3]. Further, the Potency result in experiment [2] was “inactive”.

Take `Fc1cccc(CNc2nc(-c3ccccc3C(F)(F)F)nc3ccccc23)c1`: the Potency entry in experiment [2] is “inactive”.

Consider `COc1ccnc(NCc2ccc(O)c3ncccc23)c1`, for which, in experiment [2], the Potency entry was “inactive”.

With `CCOC(=O)c1nn(-c2ccc(OC)cc2)c(=O)c2c(N)scc12`, the Potency result in experiment [2] is “inactive”.

For the compound `O=[N+]([O-])c1cc(C(F)(F)F)ccc1N1CCN(C(=S)Nc2cc(Cl)ccn2)CC1`, the values for the Potency in experiment [1] and in experiment [3] were 14.2 µM (active) and 5.04 µM (active), respectively. Also, the Potency entry in experiment [2] was “inactive”.

Consider `Cc1c(C(N)=O)[nH]c2c1C(=O)CC(c1ccco1)C2` (centres undefined), for which the Potency result in experiment [2] was “inactive”.

On to `COc1ccc(C2Cc3ccccc3C(=O)N2Cc2ccccc2)cc1COc1ccc(NC(C)=O)cc1` (centres undefined), for which the Potency result in experiment [2] is “inactive”.

Regarding `Cc1cc(C)nc(NC(=S)N2CCN(c3cncs3)CC2)c1`, in experiment [2], the Potency result was “inactive”.

As to `Cc1cccc(N2CCN(C(=S)Nc3cc(C)ccn3)CC2)c1`, in experiment [2], the Potency entry is “inactive”.

On to `CCOc1ccc(C(=O)N2CCN(Cc3cc(=O)n4nc(-c5cccc(OC)c5)sc4n3)CC2)cc1`, for which the Potency entry in experiment [1] is “inactive”. Besides, the Potency in experiment [3] was 6.47 µM (active).

Take `CC(Nc1ncnc2ccc(-c3ccc4c(c3)OCO4)cc12)c1ccco1` (centres undefined): the Potency entry in experiment [2] is “inactive”.

For `COc1ccc(Cn2c(C)nnc2-c2cnn(C)c2N)cc1OC`, in experiment [2], the Potency result is “inactive”.

As to `O=S1(=O)N=C(Sc2cccc3cccnc23)c2ccccc21`, the Potency entry in experiment [1] and in experiment [2] was “inactive” each time. For the same compound, the Potency in experiment [3] was 15.9 µM (active).

As to `O=C(CN1C(=O)N/C(=C\c2cccn2-c2cccc(C(=O)O)c2)C1=O)Nc1ccc(Cl)cc1`, in experiment [2], the Potency entry is “inactive”.

As to `CCOC(=O)c1c(-c2ccc(C)o2)csc1NC(=O)CSc1nnnn1-c1ccccc1`, the Potency in experiment [1] was 5.04 µM (active); in experiment [3], 0.4 µM (active). The Potency entry in experiment [2] is “inactive”.

Consider `Fc1ccc(-c2ccc(CNc3nc(-c4ccccc4C(F)(F)F)nc4ccccc34)cc2)cc1`, for which the Potency entry in experiment [2] was “inactive”.

`O=C1CCc2cc([S+](=O)([O-])Nc3ccc(N[S+](=O)([O-])c4ccc5c(c4)CCC(=O)N5)cc3)ccc2N1`: the Potency result in experiment [2] was “inactive”.

For `O=C(CSc1nnc(-c2cccc([S+](=O)([O-])N3CCCC3)c2)n1-c1ccccc1)Nc1ccc(Br)cc1`, the Potency result in experiment [2] is “inactive”.
